The list is not random: actives were taken first. Their share in the collection is about 19%.
DT40 TDP1 CPT: growth inhibition of DT40 Tdp1-/-;hTDP1 cells with camptothecin (screen for TDP1 inhibitors); AID 686979; Potency, µM (doses to about 46.2 µM), for inactives: at the highest dose activity change, negative = growth inhibition, most hits filed as inhibitors; 420,000 compounds, 12% hits; chicken DT40 Tdp1-/-;hTDP1 cells + 20 nM CPT, ATP luminescence, 48 h; further: potency means the concentration at half of the fitted maximal effect; nearly all actives have a fitted effect of over 55% in size
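Chicken DT40 Tdp1-/- cells stably complemented with human TDP1 were seeded at 400 cells/well in medium containing 20 nM camptothecin, exposed to pin-transferred compounds, and grown at 37 °C for at least 48 hr. Viability was read as ATP luminescence.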
TDP1 cell noCPT: qHTS for Inhibitors of human tyrosyl-DNA phosphodiesterase 1 (TDP1): qHTS in cells in absence of CPT; DT40 Tdp1-/- hTDP1 cells, no CPT, ATP luminescence, 48 h; Potency, µM (top dose mostly 46.2 µM), without a hit: at the top dose activity change, negative = growth inhibition, most hits filed as inhibitors; 420,000 compounds, 15% hits; AID 686978, 2013; further: potency means the concentration at half of the fitted maximal effect; nearly all actives have a fitted effect of over 55% in size
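No-CPT arm: Tdp1-/-;hTDP1 DT40 cells (400/well) plus compounds, incubated ≥48 hr at 37 °C. Readout CellTiter-Glo luminescence.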
IL1B secr inh: inhibitors of inflammasome signaling (IL-1 beta secretion); THP-1 LPS/ATP IL-1B secretion, AlphaLISA, 16 h; stronger effect = lower value; activity change, % at 57.5 µM; 360,000 compounds, 4.7% hits; AID 743279; in the data active means activity change below about -50%; inconclusive means mostly about -30% to -49%
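THP-1 cells pretreated 1 hr with compounds (up to 57.5 uM final), then stimulated with LPS (250 ng/mL final) plus ATP (1.25 mM final); secreted IL-1B measured by AlphaLISA after 16 hr, decreased signal indicating inhibition.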
HT1080 IDH1KD tx: kills HT-1080 cells with IDH1 knockdown | Potency, µM (top dose mostly 46.1 µM), for inactives: at the top dose activity, negative = toxicity, hits mostly cytotoxic | 360,000 compounds, 2% hits | HT-1080 IDH1 knockdown viability, ATP luminescence, 48 h;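 further: potency means the concentration at half of the fitted maximal effect; 0% = DMSO wells and -100% = cell-free medium wells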
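After a 2 h attachment period, IDH1KD HT-1080 cells took pin-transferred compound for 48 h at 37 °C; ATP-based luminescence after 10 min room-temperature reagent incubation reported viability.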
HT1080-NT tox: kills 2HG-producing HT-1080-NT fibrosarcoma cells. 360,000 compounds, 1.6% hits. HT-1080-NT fibrosarcoma viability, CellTiter-Glo ATP luminescence, 48 h. Potency, µM (highest dose often 46.1 µM), for the others: at the top dose activity, negative = less viability, hits mostly cytotoxic;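 further: NT is the 2HG producing partner of a matched IDH1 knockdown line; potency means the concentration at half of the fitted maximal effect; 0% = DMSO-treated cells and -100% = media-only wells without cells; nearly all actives have a fitted effect of over 55% in size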
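Luminescent CellTiter-Glo readout after 48 hours of compound exposure at 37 degrees C defined viability of HT-1080-NT cells. Activity was normalized to DMSO wells and cell-free media wells; concentration-response curves were fitted and assigned curve classes.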
Numbers without * were called inactive; ? = inconclusive; . = not tested or not shown; [ ] = another dose, or the depositor's remark. Unless noted, the call rests on the fitted dose curve; in most records, active means well fitted curve in the direction sought with a large enough effect; inconclusive means small, poorly fitted or top-dose-only effect, or another doubt; inactive means no such curve, though single readings can be large; an effect the other way counts as inactive or inconclusive. Unless noted, on the % scale 0 is the no-effect control and ±100 the full control effect.

SMILES | DT40 TDP1 CPT | TDP1 cell noCPT | IL1B secr inh | HT1080 IDH1KD tx | HT1080-NT tox
O=c1c2ccccc2sn1-c1ccccc1 | 2.6µM* | 2.9µM* | -101* | 16µM* | ?
CCOCCCNC(=S)Nc1ccc2nc3n(c(=O)c2c1)CCCCC3 | -18% | -25% | -64* | 0% | -3%
O=C(Oc1c(Cl)cc(Cl)c2cccnc12)N1CCCCC1 | -30% | -29% | 5 | -8% | -1%
O=C(NCCc1nc2ccccc2[nH]1)/C(=C/c1ccc2c(c1)OCO2)NC(=O)c1ccc(Cl)cc1Cl | ? | ? | -99* | ? | ?
Cc1onc(C(=O)Nc2cccnc2Cl)c1[N+](=O)[O-] | ? | -13% | 24 | -3% | 0%
O=C(N/N=C/c1cn(-c2ccccc2)nc1-c1cccs1)c1ccccc1F | 16µM* | -120% | -12 | ? | -26%
O=C(c1ccc2c(c1)N(Cc1ccccc1)C(=O)c1ccccc1S2(=O)=O)N1CCOCC1 | 6% | -17% | . | . | .
O=C(O)/C=C1\NC(=O)c2ccccc21 | 11% | -2% | 12 | 18% | 21%
C=CCSc1cc(C)nc2c(-c3ccccc3)c(C)nn12 | ? | ? | 13 | ? | ?
COc1ccc(C(=O)N2N=C3CC(C)(C)OCC3C2c2ccccc2)cc1 (configuration not stated) | -3% | -22% | 2 | -17% | -1%
Cc1ccc2cc(C=O)c(N3CCOCC3)nc2c1C | ? | 18µM* | ? | ? | -30%
Cn1ncc(N=Cc2ccccc2)c1C(=O)Nc1cccc(Cl)c1 | ? | 18µM* | 4 | 1% | 5%
COc1ccc(NC(=O)Cn2nnc(C(=O)NCc3ccccc3)c2N)c(OC)c1 | ? | 13µM* | 30 | ? | ?
CCOc1cc(N2CCOCC2)c(OCC)cc1NC(=O)c1ccc(-n2ccnc2)c([N+](=O)[O-])c1 | -30% | 15µM* | 12 | -14% | -12%
COc1ccccc1C(C)NC(=O)c1ccc(NC(=O)CC2SC(N3CCCC3)=NC2=O)cc1 (configuration not stated) | 5% | 12% | 0 | 1% | 4%
O=S(=O)(NCC(c1ccco1)N1CCOCC1)c1ccc(F)cc1 (configuration not stated) | -12% | -10% | . | . | .
CCOc1ccccc1NC(=S)N(CCCN1CCOCC1)Cc1cn(C)c2ccccc12 | 16µM* | ? | -11 | -8% | -5%
CNC(=O)N(O)C1N(/N=C/c2ccccc2O)C(=S)SC1(C)C (configuration not stated) | 5.2µM* | 2.1µM* | 22 | 7% | 0%
CCOC(=O)C1(CCc2ccccc2)CCN(Cc2ccccn2)CC1 | -18% | ? | 0 | ? | -25%
COc1ccccc1CNC(=O)c1nn(-c2ccc(C)cc2)c(=O)c2c1c1ccccc1n2C | ? | ? | 125 | ? | ?
CC(=O)c1cccc(-c2ccnc3c2CC(C(=O)NC(C)C)O3)c1 (configuration not stated) | 9% | 7% | 43 | 9% | 0%
CCn1cnc2cc(NS(=O)(=O)c3ccc(C)cc3)ccc21 | ? | ? | 18 | -2% | 5%
CCN(CC)C(=O)C1CCN(c2nnc(C)c3c(C)n(-c4ccc(Cl)cc4)nc23)CC1 | -5% | 4% | . | . | .
O=C(CN1C(=O)c2cccnc2Oc2ccc(Cl)cc21)NC1CCCC1 | -16% | 15µM* | -7 | -2% | -7%
CCOc1ccc(NCc2cccn2-c2nnc(N3CCC(C(=O)NCCCN4CCCCC4)CC3)s2)cc1 | ? | 23µM* | -6 | 0% | -26%
SMILES | DT40 TDP1 CPT | TDP1 cell noCPT | IL1B secr inh | HT1080 IDH1KD tx | HT1080-NT tox
COc1ccc(CN(C(=O)Nc2cccc(Cl)c2)c2ccccn2)cc1OC | ? | 13µM* | . | . | .
O=C(/C=C/c1ccc(F)cc1)Nc1nc2n(n1)C(c1ccc(Cl)cc1)C=C(c1ccccc1)N2 (configuration not stated) | ? | 15µM* | . | . | .
COc1cccc(CC(=O)Nc2cccc3ccccc23)c1 | -11% | -2% | -9 | 9% | 19%
C[C@H](CO)N1C[C@H](C)[C@@H](CN(C)C(=O)Nc2ccc(C(F)(F)F)cc2)Oc2ccc(NC(=O)C3CCCCC3)cc2C1=O | ? | ? | -53* | -2% | -3%
COc1ccc(-c2ccc(CN3C(C)C(=O)N(Cc4cn(CCC5OCCO5)nn4)CCS3(=O)=O)cc2)cc1 (configuration not stated) | 9.2µM* | 23µM* | -7 | 5% | -11%
COc1ccc(C2CC(c3ccccc3)=NN2C(=O)COC(=O)c2cnc(Cl)c(Cl)c2)cc1 (configuration not stated) | 21µM* | ? | 0 | 12% | 20%
COCC1CCCN(Cc2ccc3c(c2)CN(C(=O)c2sc(C)nc2C)CCO3)C1 (configuration not stated) | -11%[9.04 µM] | -16% | . | . | .
CC(C)(C)OC(=O)N1CCC[C@H]1c1nnc(SCC(=O)Nc2ccc(Br)cc2)o1 | -12% | -29% | -10 | -1% | -1%
Cc1oc(-c2cccc(Br)c2)nc1CN1CCC(C(=O)NCCc2ccc(Cl)cc2)CC1 | 16% | ? | . | . | .
CCOC(=O)c1c(S(=O)(=O)N2CCCC(C(=O)Nc3ccc(C)cn3)C2)c(C)n(C)c1C (configuration not stated) | ? | ? | -1 | 7% | 6%
O=C(NCc1ccc(F)cc1)C1CCCN(c2cnccn2)C1 (configuration not stated) | 1% | -14% | 3 | 6% | 6%
CC(C)=CCCC(C)CN1CCC(n2nccc2NC(=O)c2cccnc2)CC1 (configuration not stated) | -30% | ? | -14 | -2% | -3%
O=C(Nc1ccc(-c2noc(CCc3ccccc3)n2)cc1)c1cccnc1 | 18µM* | 12µM* | ? | ? | ?
N#Cc1ccc(C(=O)N2CCC3CC2c2cc(N4CCCCC4)ccc23)cc1 (configuration not stated) | 16µM* | 16µM* | 10 | -1% | -2%
O=C(NC(=S)Nc1ccccc1Br)C1CCCC1 | -21% | ? | 3 | 6% | 5%
Cc1cc(N)n2nc(C)c(-c3ccc(Cl)cc3)c2n1 | ? | ? | -1 | ? | ?
COc1ccc(-c2ccc(CN3C(C)C(=O)N(Cc4cn(CCC5OCCO5)nn4)CCS3(=O)=O)cc2)cn1 (configuration not stated) | ? | 21µM* | 20 | -9% | -1%
COc1ccc(-c2noc(-c3ccc(N4CCN(c5ccccc5)CC4)c([N+](=O)[O-])c3)n2)cc1 | ? | -11% | . | . | .

Screening data: PubChem BioAssay, National Center for Advancing Translational Sciences (NCATS)
